# High-throughput results (PubChem)
# D3 ag = D3 dopamine receptor (human) agonism; D3R DiscoveRx beta-arrestin cells, luminescence, 90 min; P35462; max activation, %; AID 652048; 410,000 compounds, 0.58% hits; in the data active = max activation above about 30%; also: 0% is about no effect
# Target sequence (P35462 whole entry, looked up): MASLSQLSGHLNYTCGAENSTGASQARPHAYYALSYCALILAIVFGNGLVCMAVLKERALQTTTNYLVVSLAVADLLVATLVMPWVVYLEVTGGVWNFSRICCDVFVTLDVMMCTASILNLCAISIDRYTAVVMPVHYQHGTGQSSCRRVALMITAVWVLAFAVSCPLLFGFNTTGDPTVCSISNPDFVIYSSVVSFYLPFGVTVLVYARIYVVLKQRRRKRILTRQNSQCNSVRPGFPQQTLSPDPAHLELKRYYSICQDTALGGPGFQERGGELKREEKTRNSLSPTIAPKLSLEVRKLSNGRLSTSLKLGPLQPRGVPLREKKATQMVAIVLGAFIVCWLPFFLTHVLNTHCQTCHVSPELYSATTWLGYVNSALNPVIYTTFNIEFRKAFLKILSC
#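 Cells at 1500/well, incubated overnight, then treated with pinned compounds (dopamine as control) for 90 min at 37 degrees C. DiscoveRx reagent added for 30 - 60 minutes at room temperature; luminescence read.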
# IL1B secr inh = inhibitors of inflammasome signaling (IL-1 beta secretion); THP-1 LPS/ATP IL-1B secretion, AlphaLISA, 16 h; hits give low values; activity change, % at 57.5 µM; 360,000 compounds, 4.7% hits; in the data active = activity change below about -50%; inconclusive = mostly about -30% to -49%; also: % is scaled to controls: 0 for no effect and ±100 for the full control effect
#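 Secreted IL-1B measured by AlphaLISA bead assay after 16 h compound exposure of THP-1 cells; compounds (final up to 57.5 uM) added 1 h before LPS (250 ng/mL) and ATP (1.25 mM) stimulation; lower signal means less secretion.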
# D3 antag = D3 dopamine receptor (human) antagonism; max response, negative = inhibition, %; D3R cells, DiscoveRx beta-arrestin luminescence, antagonist mode; hits give low values; 360,000 compounds, 2.5% hits; P35462; in the data active = max response below about -50%; inconclusive = no clear call, values can overlap the other calls; also: % is scaled to controls: 0 for no effect and ±100 for the full control effect
#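 Cells plated overnight at 1500 cells/well, then exposed to library compounds with dopamine controls for 90 minutes at 37 degrees C. DiscoveRx reagent added for 30–60 minutes at room temperature; luminescence read, quantitative HTS format.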
# DT40 TDP1 CPT = DT40-hTDP1 cell growth loss with CPT; AID 686979; chicken DT40 Tdp1-/-;hTDP1 cells + 20 nM CPT, ATP luminescence, 48 h; 420,000 compounds, 12% hits; Potency, µM (series often up to 46.2 µM), for inactives: at the top dose activity change, negative = growth inhibition, actives largely listed as inhibitors; also: potency is read from the fitted curve at half-maximal effect; % is scaled to controls: 0 for no effect and ±100 for the full control effect; nearly all actives have a fitted effect of over 55% in size
#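 Cell growth measured by CellTiter-Glo luminescence after a minimum 48 h, 37 C compound exposure with 20 nM CPT in Tdp1-knockout DT40 cells stably expressing hTDP1, seeded 400/well; qHTS titration format.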
# DT40 TDP1 no CPT = qHTS for Inhibitors of human tyrosyl-DNA phosphodiesterase 1 (TDP1): qHTS in cells in absence of CPT | DT40 Tdp1-/- hTDP1 cells, no CPT, ATP luminescence, 48 h | Potency, µM (top dose mostly 46.2 µM), for the others: at the top dose activity change, negative = growth inhibition, most hits filed as inhibitors | 420,000 compounds, 15% hits; also: potency is read from the fitted curve at half-maximal effect; % is scaled to controls: 0 for no effect and ±100 for the full control effect; nearly all actives have a fitted effect of over 55% in size
#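 Stably hTDP1-transfected Tdp1-null chicken DT40 cells were treated with library compounds minus camptothecin and grown for at least 48 hr at 37 °C, after which cellular ATP was quantified by luminescence.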
# ClpP mod = qHTS Assay for Activators of ClpP | ATP-dependent Clp protease proteolytic subunit (Bacillus subtilis (strain 168)), P80244 | Potency, µM (doses to about 57.5 µM), for inactives: at the highest dose activity change, negative = active | purified B. subtilis ClpP, FRET peptide cleavage, 20 min | 340,000 compounds, 1.9% hits | AID 651965, 2013; active = well fitted falling curve with a large enough effect; inconclusive = small, poorly fitted or top-dose-only effect; inactive = no such curve, though single readings can be large or run the other way; also: potency is read from the fitted curve at half-maximal effect; the source files actives as falling curves though it sought activators and does not explain the sign; nearly all actives have a fitted effect of over 65% in size
#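 FRET quenching reversal measured ClpP activation: 10 microg/mL B. subtilis ClpP at pH 8 with the FRET-FV decapeptide, read at 430 nm after 320 nm excitation. The 20-min minus 0-min signal was scaled between DMSO/no-enzyme wells and ADEP (5.8 microM final).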
# Numbers without * were called inactive; i = inactive; ? = inconclusive; . = not tested or not shown. A selection: hits, their analogues and other compounds. The true share with any hit is near 21%. Unless noted, calls follow the shape of the dose curve; as a rule, active = well fitted inhibition curve with a large enough effect; inconclusive = small, poorly fitted or top-dose-only effect; inactive = flat fitted curve, though single readings scatter.
SMILES,D3 ag,IL1B secr inh,D3 antag,DT40 TDP1 CPT,DT40 TDP1 no CPT,ClpP mod
COCCC(=O)N1CCC(Oc2ccc(C(=O)N3CCC[C@H]3CO)cc2)CC1,5,5,1,-22%,3%,24%
Cc1ccc(C2=NCCn3c2c2ccc([N+](=O)[O-])cc2[n+]3[O-])cc1,-5,8,6,4.1µM*,10µM*,-3%
Cc1ccc(NCc2nc3ccccc3n2CCOc2ccccc2C)cc1,23,.,.,?,?,-16%
CCOC(=O)[C@]12CCCC=C1N(Cc1cccc3ccccc13)C(=O)[C@H](CC(=O)NCc1cccs1)C2,-9,-24,-22,?,23µM*,-3%
Cc1ccccc1CNC(=O)c1sc2ncnc(N(C)C3CCCCC3)c2c1C,-9,.,.,?,21µM*,?
COc1ccc(COc2cccc3ccc(C)nc23)cc1F,-4,-2,-11,5%,-30%,.
COc1cc(/C=N/NC(N)=O)ccc1OCC(=O)Nc1ccc(C)c(C)c1,7,-7,11,-5%,7%,-2%
COc1cc(CNc2ccc3[nH]c(=O)[nH]c3c2)cc(Br)c1OCc1ccccc1F,25,-60*,73,10µM*,21µM*,22%
CN(C)CC1CCCCC1C1(O)c2ccccc2CSc2sccc21 (stereo not drawn),1,?,-73*,?,?,-1%
Cc1nc(SCC(=O)NCC2CCCO2)c2cc(-c3ccccc3)sc2n1 (stereo not drawn),-1,-3,24,?,?,-11%
CN(Cc1ccco1)C(=O)Cn1cc(S(=O)(=O)N2CCCC2)c(S(=O)(=O)N2CCCC2)c1,7,18,3,-6%,?,.
CCOC(=O)C1=C(COC(=O)COc2ccc(OCC)cc2)NC(=O)NC1C (stereo not drawn),6,6,4,6%,2%,-5%
Cc1ccc(Cl)cc1N1CCN(C(=O)c2sc3nc4n(c(=O)c3c2C)CCC4)CC1,1,.,.,15µM*,15µM*,1%
CCCCC(=O)Nc1ccc2c(c1)nc(CCN1CCOCC1)n2C,2,4,-12,?,-29%,-14%
CCOc1ccc(NC(=O)Cn2nnc(C(=O)OC)c2C(=O)OC)cc1,-2,.,.,12%,-6%,-2%
COc1ccc(C(=O)Oc2ccc(/C=N/NC(=O)c3cccnc3)cc2OC)cc1,7,-8,21,-26%,-14%,10%
COc1ccccc1C(=O)NCCN1CCCC1,-3,-8,-3,-9%,-16%,-19%
O=C(CCCn1c(=O)c2sccc2n(Cc2ccc(F)cc2)c1=O)NCc1ccco1,2,34,-20,26µM*,21µM*,0%
Cc1cc(/C=C/c2ccccc2)nc2ccccc12,.,.,.,?,10µM*,?
Cc1cc(C)nc(SCc2ccc(C(=O)NNC(=O)Nc3cccc(Cl)c3)cc2)n1,-6,-100*,-58*,21µM*,13µM*,35µM*
COc1cc(/C=C/C(=O)Nc2cc(S(=O)(=O)N3CCOCC3)ccc2N2CCCC2)cc(OC)c1OC,-15,?,-20,?,?,.
CCOc1ccc(NC(=O)CC2Nc3cccc4cccc(c34)NC2=O)cc1 (stereo not drawn),3,.,.,?,16µM*,-6%
O=C(COc1cccc(Br)c1)Nc1ccc(Cl)c(S(=O)(=O)N2CCOCC2)c1,-2,?,-13,21µM*,16µM*,.
O/C(=C\c1ccc2ccccc2n1)c1ccc(O)cc1O,2,-1,-8,12%,-21%,.
